High-throughput results deposited in PubChem BioAssay by Johns Hopkins Ion Channel Center.
Hits are enriched below; roughly 1.6% of the tested compounds scored in any of these assays.
KCNQ2 inh – rat KCNQ2 potassium channel inhibitors, primary screen, cell-based, CHO-K1, FluxOR thallium flux, B-score; 20 min; hits give low values; B-score at 10 µM; hit rate 1.1% among 310,000; AID 2156, 2009;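 active = fluorescence ratio B-score at most minus 3 library SDs, with starting brightness B-score within 2 library SDs, cut at about -5.5 in these data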
KCNQ2 enhance – potentiators of rat KCNQ2 potassium channel; hit rate 0.54% among 310,000; B-score at 10 µM; Potassium voltage-gated channel subfamily KQT member 2 (Rattus norvegicus), O88943; AID 2239, 2010; CHO-K1 KCNQ2, FluxOR thallium flux fluorescence; hits give high values;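 active = fluorescence ratio B-score at least 3 SD of library B-scores, with initial fluorescence B-score within 3 of them, cut at about 5.3 in these data; same plate scores as AID 2156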;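 note: B-score of peak minus minimum over baseline fluorescence ratio after K+ and Tl+ stimulus; positive B-score means potentiation of KCNQ2 with more thallium influx and brighter signal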
Kir21 conf inh – mouse Kir2.1 channel blockers, retest, confirmation, cell-based, FluxOR thallium flux, duplicate. shares compounds with KCNQ2 enhance. Kir2.1-expressing cells, FluxOR thallium flux fluorescence; hits give low values. Tl flux remaining, % of negative control (hits give low values), % at 10 µM. hit rate 41% among 2,300;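 active = Primary-screen hit whose thallium flux fell at least 3 control SD below untreated wells in both duplicates, with normal baseline fluorescence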;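 note: 0% = blank wells without stimulus and 100% = stimulated no-compound controls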
Target sequence (P35561 whole entry, looked up): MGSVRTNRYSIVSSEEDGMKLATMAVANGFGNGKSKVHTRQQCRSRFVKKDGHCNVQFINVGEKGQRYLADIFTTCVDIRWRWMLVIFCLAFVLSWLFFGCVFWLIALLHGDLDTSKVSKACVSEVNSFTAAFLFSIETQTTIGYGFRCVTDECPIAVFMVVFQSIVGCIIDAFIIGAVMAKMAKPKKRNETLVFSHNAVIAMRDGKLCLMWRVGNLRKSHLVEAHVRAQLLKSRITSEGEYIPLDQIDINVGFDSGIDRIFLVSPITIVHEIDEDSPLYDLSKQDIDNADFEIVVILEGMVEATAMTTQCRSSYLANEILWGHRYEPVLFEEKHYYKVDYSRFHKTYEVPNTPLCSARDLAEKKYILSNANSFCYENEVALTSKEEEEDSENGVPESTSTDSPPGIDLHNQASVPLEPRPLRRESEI
HEK293 ctr – counter-screen for Kir2.1 inhibitors: effect in parental HEK293 cells; shares compounds with KCNQ2 enhance; FluxOR thallium flux fluorescence; 0% = unstimulated blank wells; FluxOR signal as % of negative control (100 = no effect), % at 10 µM; hit rate 19% among 2,300;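 active = dye signal at least 3 control SD above or below untreated wells in both duplicates, raw fluorescence within 3, either direction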;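 note: percent is based on the flux ratio of peak minus minimum fluorescence over baseline F0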
CHO-K1 ctr – nonspecific thallium flux increase in parental CHO-K1, confirmation, counter-screen for KCNQ2 potentiator project, cell-based, FluxOR thallium flux, duplicate; activity increase over 3SD of controls, % at 10 µM; hit rate 43% among 1,200; parental CHO-K1 cells, FluxOR thallium flux fluorescence; zero = vehicle mean+3SD, 100% = vehicle-minus-blank window; shares compounds with KCNQ2 enhance;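 active = signal rise of at least 3 SD above the untreated control mean, in both duplicate wells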;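 note: counter screen of KCNQ2 potentiator hits so any rise reflects channel-independent effects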
KCNQ1 sel pot – human KCNQ1 channel potentiation off-target, confirmation, selectivity assay for KCNQ2 potentiator project, cell-based, CHO, FluxOR thallium flux; shares compounds with KCNQ2 enhance; CHO KCNQ1 stable, FluxOR thallium flux fluorescence; beyond 3SD, as % of vehicle-control signal; activation over 3SD threshold, % at 10 µM; hit rate 28% among 1,200;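 active = fluorescence ratio rise of at least 3 SD of vehicle wells above their mean, in both replicate wells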;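 note: 0% = vehicle mean plus 3 SD and 100% = vehicle minus unstimulated blank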
KCNQ2 pot conf – rat KCNQ2 channel potentiators, confirmation, cell-based, CHO, FluxOR thallium flux, duplicate. shares compounds with KCNQ2 enhance. CHO-KCNQ2 cells, FluxOR thallium flux fluorescence. potentiation, less the hit threshold, % at 10 µM. hit rate 68% among 1,200;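 active = fluorescence ratio rising 3 SD or more over the vehicle control mean in both replicates, plus primary screen hit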;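 note: peak minus minimum thallium fluorescence divided by baseline after K/Tl stimulus; 0% = vehicle mean plus 3 SD and 100% = vehicle minus unstimulated blank difference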
Kir21 spec – mouse Kir2.1 channel activation off-target, confirmation, selectivity assay for KCNQ2 potentiator project, cell-based, HEK293, FluxOR thallium flux | HEK293 Kir2.1, FluxOR thallium flux fluorescence | activity over 3SD threshold, % at 10 µM | shares compounds with KCNQ2 enhance | hit rate 2% among 1,200;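 active = fluorescence ratio rise of at least 3 SD above the vehicle-control mean, seen in both replicates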;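 note: 0% = vehicle mean plus 3 SD and 100% = vehicle minus no-stimulus blank window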
KCNQ2 W236L pot – potentiators of retigabine-insensitive KCNQ2 W236L, mechanism study for KCNQ2 potentiator project, cell-based, rat KCNQ2 W236L, CHO, automated patch clamp; hit rate 10% among 940; current increase over 3SD of negative controls (%), hits give high values, % at 25 µM; automated patch clamp current; shares compounds with KCNQ2 enhance;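 active = current increase at least 3 SD of the untreated controls above them in both duplicate recordings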
Numbers without * were called inactive; i = inactive; / = no result given.

SMILES	KCNQ2 inh	KCNQ2 enhance	Kir21 conf inh	HEK293 ctr	others
CCNc1nc(NC(C)C)nc(SCCOC(=O)c2ccccc2)n1	i	/	/	/
CN(Cc1ccccc1)S(=O)(=O)c1csc(C(N)=O)c1	i	/	/	/
S=c1nc(-c2ccc(Br)cc2)[nH]c2ccccc12	i	26.1*	i	452.5%*	CHO-K1 ctr=-3.4;KCNQ1 sel pot=-4.5;KCNQ2 pot conf=40.4*;Kir21 spec=-8.2;KCNQ2 W236L pot=i
CCOc1ccc(CNC(=S)N/N=C/c2ccc(OC)c(OC)c2)cc1	i	/	/	/
Oc1c(Cl)cc(Cl)cc1/C=N/NC(=S)NC1CC2C=CC1C2 (stereo unspecified)	i	7.15*	i	i	CHO-K1 ctr=-9.9;KCNQ1 sel pot=69.9*;KCNQ2 pot conf=-16.3;Kir21 spec=-27.1
C/C=C/c1ccc(OCCCCN(C)Cc2ccccc2)c(OC)c1	i	/	22.5%*	i
CCC(NC(=O)NC1CCCCC1)c1ccccc1 (stereo unspecified)	i	18.8*	i	i	CHO-K1 ctr=-18.3;KCNQ1 sel pot=-12.7;KCNQ2 pot conf=70.5*;Kir21 spec=-34.8;KCNQ2 W236L pot=i
CCc1ccc(NC(=O)C(=O)NNC(=O)c2ccc(OC)cc2)cc1	i	24.5*	i	i	CHO-K1 ctr=-12.6;KCNQ1 sel pot=-45.3;KCNQ2 pot conf=-3.3;Kir21 spec=-25.1;KCNQ2 W236L pot=i
Cc1ccc2nc(SC(C)C(=O)N3CCOCC3)[nH]c2c1 (stereo unspecified)	i	1.19	/	/
O=C(c1sccc1-c1ccccc1)N1CCN(S(=O)(=O)c2ccccc2F)CC1	i	0.07	/	/
CCC(Oc1ccccc1)C(=O)Nc1ccccc1N1CCCC1 (stereo unspecified)	i	/	/	/
Oc1ccc2ccccc2c1/C=N/c1nc2c(s1)CCCC2	i	/	/	/
COc1ccc(S(=O)(=O)NN(C)c2ncc(C(F)(F)F)cc2Cl)cc1	i	/	61.0%*	i
O=C1ON=C(c2ccccc2)/C1=C\c1ccco1	i	/	/	/
O=c1c(O)c(-c2cccs2)oc2ccc(Cl)cc12	i	14.5	i	i	CHO-K1 ctr=-18.1;KCNQ1 sel pot=-16.5;KCNQ2 pot conf=70.4*;Kir21 spec=-29.1;KCNQ2 W236L pot=24.4%*
O=Nc1c(O)n(Cc2ccc(Cl)cc2)c2ccccc12	i	/	/	/
Cc1sc2nc(SCC(N)=O)n(-c3ccccc3)c(=O)c2c1C	i	/	/	/
O=C(CCS(=O)(=O)Cc1ccccc1)Nc1ncc([N+](=O)[O-])s1	i	/	/	/
Cc1cc(Br)ccc1NC(=O)C1CCN(S(=O)(=O)c2cnc[nH]2)CC1	i	0.02	/	/
COc1ccc(C(=O)NNC(=O)C(=O)Nc2ccc(C)cc2)cc1	i	27.8*	i	234.0%*	CHO-K1 ctr=5.7*;KCNQ1 sel pot=-5.9;KCNQ2 pot conf=7.6*;Kir21 spec=-28.8;KCNQ2 W236L pot=i
Cc1onc(-c2ccc(Cl)cc2Cl)c1-c1csc(N/N=C/c2ccccc2Cl)n1	i	/	/	/
CCC1CCCCN1CCCNC(=O)c1ccc2c(c1)N(Cc1c(F)cccc1Cl)C(=O)CS2 (stereo unspecified)	i	/	/	/
CCSc1nnc(NC(=O)CC(C)C)s1	i	0.43	i	i
Cn1c(-c2ccc3c(c2)OCO3)cnc1NCc1ccccc1	i	/	30.5%*	i
O=[N+]([O-])c1cc([N+](=O)[O-])c2cccnc2c1Oc1ccccc1O	i	/	62.0%*	65.0%*
SMILES	KCNQ2 inh	KCNQ2 enhance	Kir21 conf inh	HEK293 ctr	others
CN(C)CCOC(=O)c1ccc(COc2ccccc2Br)o1	i	1.31	/	/
COc1cccc(N=Nc2c(N)[nH]n3c(=O)cc(-c4ccccc4)nc23)c1	i	5.93*	i	i	CHO-K1 ctr=-7.4;KCNQ1 sel pot=-19.2;KCNQ2 pot conf=-8.8;Kir21 spec=-24.4
Cn1ccnc1SCC(=O)N1CCc2ccccc21	i	/	/	/
Cc1ccc2[nH]c3c(=O)n(CC(=O)Nc4ccccc4N4CCN(C)CC4)ncc3c2c1	i	/	/	/
Cc1ccc(C(=O)NNC(=O)c2cccc(S(=O)(=O)N3CCN(c4ccccc4)CC3)c2)cc1	i	/	/	/
Cc1ccc2c(c1)c1c(n2CC(O)CNC(CO)(CO)CO)CCCC1 (stereo unspecified)	i	0.98	/	/
COc1ccc(N2CCN(C3CCCN(C(=O)C4=C(C)OCCO4)C3)CC2)cc1 (stereo unspecified)	i	1.32	/	/
COc1ccccc1CNC(=O)COc1ccc(S(=O)(=O)N2CCCC2)cc1	i	0.02	/	/
COc1ccc(CN2CCCC(C(=O)c3cccc(C(F)(F)F)c3)C2)cc1O (stereo unspecified)	i	/	39.5%*	i
COc1cccc(C(=O)Nc2ccncc2)c1OC	i	7.19*	i	i	CHO-K1 ctr=-2.6;KCNQ1 sel pot=-16.7;KCNQ2 pot conf=-14.7;Kir21 spec=-41.5
O=C(NCc1ccccc1)c1ccccc1C(=O)c1ncc[nH]1	i	/	/	/
Cc1ccc(C(C)NC(=O)c2cccs2)cc1 (stereo unspecified)	i	1.82	/	/
CCOC(=O)c1c(NS(C)(=O)=O)sc2c1CCC(C)C2 (stereo unspecified)	i	2.19	i	178.0%*
Cn1c(CCn2ccccc2=O)nc2cc(NC(=O)COc3ccccc3)ccc21	i	/	/	/
COc1ccccc1N1CCN(C2CCCN(C(=O)c3ccnc4ccc(C)cc34)C2)CC1 (stereo unspecified)	i	/	/	/
COc1cc(-c2nnc(SCc3c(F)cccc3Cl)o2)cc(OC)c1OC	i	/	/	/
Cc1ccc(Sc2c(C=O)c3ccccc3n2C)cc1	i	0.1	/	/
O=C(/C=C/Nc1ccc(Cc2ccc(N/C=C/C(=O)C(F)(F)F)cc2)cc1)C(F)(F)F	i	0.61	/	/
CCOC(=O)c1c2ccccc2[n+]([O-])n1[C@@H](C)C(N)=O	i	/	/	/
COc1cccc(OCCOc2ccc(/C=C3/SC(=S)NC3=O)cc2)c1	i	7.41*	i	i	CHO-K1 ctr=-1.4;KCNQ1 sel pot=-12.3;KCNQ2 pot conf=-5.5;Kir21 spec=-13.9
COc1ccc(C(=O)/C=C/Nc2ccc([N+](=O)[O-])cc2)cc1	i	/	/	/
Cc1ccc(C(=O)NCc2ccccn2)cc1NC1=NC2CS(=O)(=O)CC2S1 (stereo unspecified)	i	1.58	/	/
